# Data from PMC5540273 (PLoS ONE, 2017).
# Read-outs that look alike come from different tables or passages of the source.
# What was measured:
# TAOK2 = conditions: concentration: 1 μM, replicates: in singlicate; n = 1
# TAOK3 = conditions: concentration: 1 μM, replicates: in singlicate; n = 1
# TBK1 = conditions: concentration: 1 μM, replicates: in singlicate; n = 1
# TEC = conditions: concentration: 1 μM, replicates: in singlicate; n = 1
# TESK1 = conditions: concentration: 1 μM, replicates: in singlicate; n = 1
# TGFBR1 = conditions: n = 1
# TGFBR2 = conditions: concentration: 1 μM, replicates: in singlicate; n = 1
# TIE1 = conditions: concentration: 1 μM, replicates: in singlicate; n = 1
# TIE2 = test system: T1, TIE2; conditions: concentration: 1 μM, replicates: in singlicate; n = 1
# T1 construct: gene TEK
# TLK1 = conditions: concentration: 1 μM, replicates: in singlicate; n = 1
# [1] = concentration: 1 μM, replicates: in singlicate
# 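Note: KINOMEscan kinase panel screen.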
Compound,%Inh (TAOK2),%Inh (TAOK3),%Inh (TBK1),%Inh (TEC),%Inh (TESK1),%Inh (TGFBR1; [1]),%Inh (TGFBR2),%Inh (TIE1),%Inh (TIE2),%Inh (TLK1),%Inh (TGFBR1; 1 µM)
O=C(NCCNc1ccnc(Nc2ccc(F)cc2)n1)Nc1ccccc1F [GSK1379880],0%,0%,6%,14%,0%,0%,0%,0%,0%,2%,–
O=C1NC(=O)C(N2CCc3ccccc32)=C1c1cccc(Cl)c1 [SB-408010],0%,0%,0%,0%,30%,0%,1%,0%,12%,10%,–
Nc1nccc(-c2c(-c3ccc(F)cc3)ncn2C2CCN(CC(F)(F)F)CC2)n1 [SB-236560],0%,0%,0%,8%,0%,32%,6%,25%,0%,11%,–
O=C(c1ccc(-c2cc(-c3c[nH]nc3-c3ccccn3)ccn2)cc1)N1CCOCC1 [GW812171],33%,2%,31%,16%,11%,–,11%,0%,1%,0%,90.7%
CN(C(=O)c1ccc(-c2cc(-c3c[nH]nc3-c3ccccn3)ccn2)cc1)C1CCOCC1 [GW810083],0%,0%,0%,0%,1%,–,21%,0%,1%,0%,77%
O=C1Cc2cc(Nc3nc(NCc4cccc(S(=O)(=O)C(F)(F)F)c4)ncc3C(F)(F)F)ccc2N1,0%,0%,0%,0%,0%,0%,2%,0%,0%,0%,–
Cc1cccc(-c2nc(-c3ccc(S(C)(=O)=O)cc3)sc2-c2ccncc2)c1,0%,0%,0%,26%,0%,16%,0%,0%,0%,13%,–
COc1ccc(Nc2ncc(C#N)c(Nc3ccccc3C(N)=O)n2)cc1N1CCN(C)CC1.Cl [GSK1558669],51%,91.3%,99.5%,93.5%,67%,46%,27%,98.5%,97.2%,96.2%,–
COc1ccc(S(=O)(=O)NC2CCN(c3cc(C)nc(Nc4cccc(C#N)c4)n3)CC2)cc1.O=C(O)C(F)(F)F [GSK1653539],0%,0%,11%,10%,5%,0%,0%,0%,0%,8%,–
Cc1ccc(NC(=O)c2ccnc(N3CCN(C)CC3)c2)cc1-c1ccc(C(=O)NCC2CC2)cc1 [GW775604],13%,0%,13%,0%,0%,25%,0%,2%,0%,0%,–
CN(C1=C(c2ccccc2)C(=O)NC1=O)c1ccccc1 [SB-334860],0%,0%,29%,7%,67%,26%,0%,0%,5%,20%,–
COc1ccc(Nc2nccc(N3CCC(NC(=O)Nc4cccc(C(C)=O)c4)C3)n2)cc1 (centres unmarked) [GSK1379731],0%,0%,0%,0%,30%,0%,0%,0%,0%,0%,–
COC(=O)Nc1nc2cc(Oc3ccc(NC(=O)Nc4cc(F)ccc4F)cc3)ccc2[nH]1.Cl [GW701424],0%,0%,9%,0%,73%,27%,0%,93.2%,73%,0%,–
CSc1ccc(-c2cc3ncnc(SCC(=O)O)c3s2)cc1,0%,0%,0%,0%,0%,0%,12%,0%,0%,2%,–
CC(C)Oc1ccc2c(-c3ccnc(Nc4ccc(N5CCN(C)CC5)cc4)n3)cnn2n1 [GW696155],79%,70%,97.9%,0%,12%,29%,35%,80%,0%,95.3%,–
[2H]C([2H])(c1cccc(C(F)(F)F)c1C)n1ccn2c(=O)nc(N3CCOCC3)cc12 [GSK2336394],0%,0%,10%,0%,26%,5%,32%,11%,0%,0%,–
c1ccc(-c2cc(-c3c[nH]nc3-c3ccccn3)ccn2)cc1 [GW576604],0%,0%,5%,0%,9%,–,62%,0%,0%,1%,75%
